Results published in PubChem BioAssay (Tox21).
Values joined by “and” are separate entries in the source; they are usually repeats but may differ in a detail not shown here. Identical values can stand only once. Records with an inconclusive call do not appear. A call without a number means that no potency is given here. Some compounds were tested as several samples or in several runs, with calls that do not always agree. Active and inactive are the calls of the source. Calls come from the whole dose curve; as a rule, active = well fitted curve in the direction sought with a large enough effect in the repeat runs; inconclusive = weak or mixed curves; inactive = no such curve, though single readings can be large; an effect the other way counts as inactive or inconclusive.

Key:
[1] = A CellTox Green Cytotoxicity Assay to monitor cytotoxicity in HEK293 cells - 32 hour (AID 1224881); note: nearly all actives have a fitted effect of over 40% in size
Outline: (§1)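 Fluorescence intensity, read at 0, 8, 16, 24, 32 and 40 h of compound treatment, reflected dye binding to DNA of dead HEK293 cells; compounds (23 nL, DMSO) were added 5 h after plating cells with reagent.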

[2] = A CellTox Green Cytotoxicity Assay to monitor cytotoxicity in HepG2 cells - 0 hour (AID 1224882); note: nearly all actives have a fitted effect of over 35% in size
Outline: (§2)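 Using 1536-well format, dye-containing HepG2 suspension was seeded, allowed 5 h at 37 C/5% CO2, dosed by pintool with compounds, positive and negative controls, and imaged for fluorescence across 40 h.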

[3] = A CellTox Green Cytotoxicity Assay to monitor cytotoxicity in HepG2 cells - 32 hour (AID 1224883); note: nearly all actives have a fitted effect of over 50% in size
Outline: as §2

[4] = A CellTox Green Cytotoxicity Assay to monitor cytotoxicity in HEK293 cells - 8 hour (AID 1224884); note: nearly all actives have a fitted effect of over 35% in size
Outline: as §1

[5] = qHTS RealTime-Glo MT Cell Viability Assay in HepG2 cells - 16 hour (AID 1224885); note: nearly all actives have a fitted effect of over 50% in size
Outline: (§3)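 qHTS, HepG2, 600 cells/well, RealTime-Glo (NanoLuc + prosubstrate) added with cells; 5 h preincubation; DMSO compound addition; 37 C; luminescence at 0/8/16/24/32/40 h.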

[6] = qHTS RealTime-Glo MT Cell Viability Assay in HEK293 cells - 24 hour (AID 1224886); note: nearly all actives have a fitted effect of over 50% in size
Outline: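 Assay medium contained NanoLuc luciferase plus cell-permeant prosubstrate, added with HEK293 cells at 600 cells/well. After 5 h at 37 C/5% CO2 compounds were added; plates stayed at 37 C for 40 h with serial luminescence reads.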

[7] = qHTS RealTime-Glo MT Cell Viability Assay in HepG2 cells - 0 hour (AID 1224889); note: nearly all actives have a fitted effect of over 50% in size
Outline: as §3

[8] = A CellTox Green Cytotoxicity Assay to monitor cytotoxicity in HepG2 cells - 8 hour (AID 1224890); note: nearly all actives have a fitted effect of over 45% in size
Outline: as §2

[9] = A CellTox Green Cytotoxicity Assay to monitor cytotoxicity in HEK293 cells - 16 hour (AID 1224888); note: nearly all actives have a fitted effect of over 35% in size
Outline: as §1

[10] = qHTS RealTime-Glo MT Cell Viability Assay in HEK293 cells - 8 hour (AID 1224887); note: nearly all actives have a fitted effect of over 50% in size
Outline: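 Viable HEK293 cells reduce a cell-permeant prosubstrate; the product diffuses out and is consumed by NanoLuc in the medium to give light. Compounds went in after a 5 h incubation and plates were read over the treatment course.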
Potency is the fitted concentration of half-maximal effect.

| SMILES | Potency [1] | Potency [2] | Potency [3] | Potency [4] | Potency [5] | Potency [6] | Potency [7] | Potency [8] | Potency [9] | Potency [10] |
| --- | --- | --- | --- | --- | --- | --- | --- | --- | --- | --- |
| Oc1ccc(Cl)cc1Cc1ccccc1 | 12.3 µM (active) and 22.1 µM (active) and 21.3 µM (active) | inactive | inactive and 33.1 µM (active) | inactive | 49.6 µM (active) and inactive | 21.9 µM (active) and 19.7 µM (active) | inactive | inactive and 31.3 µM (active) | – | – |
| CN(C)P(=O)(N(C)C)N(C)C | inactive | inactive | inactive | inactive | inactive | inactive | inactive | inactive | inactive | – |
| OC(c1ccc(Cl)cc1)(c1cncnc1)c1ccccc1Cl (configuration not stated) | 25 µM (active) and inactive | inactive | 17.7 µM (active) and inactive | inactive | 39.6 µM (active) | 7.04 µM (active) | inactive | inactive | – | 22.3 µM (active) |
| CCC[CH2][Sn]([Cl])([Cl])[CH2]CCC | 442 nM (active) and 1.38 µM (active) | inactive | 351 nM (active) and 490 nM (active) | inactive and 49 µM (active) | 701 nM (active) and 616 nM (active) | 111 nM (active) and 138 nM (active) | inactive | 14 µM (active) and 13.8 µM (active) | 786 nM (active) and 24.5 µM (active) | – |
| CCC(=O)Nc1ccc(Cl)c(Cl)c1 | inactive | inactive | inactive | inactive | inactive | 44.5 µM (active) and 43.6 µM (active) | inactive | inactive | inactive | – |
| CCOP(=S)(OCC)SCn1c(=O)oc2cc(Cl)ccc21 | inactive | inactive | inactive | inactive | inactive | 26.3 µM (active) and 21.9 µM (active) | inactive | inactive | inactive | – |
| OCCOCCO | inactive | inactive | inactive | inactive | inactive | inactive | inactive | inactive | inactive | – |
| COP(=S)(OC)SCn1nnc2ccccc2c1=O | inactive | inactive | inactive | inactive | inactive | – | inactive | inactive | inactive | – |
| CCCCCCCCCCCCCl | inactive and 19.5 µM (active) | inactive and 19.5 µM (active) | inactive and 12.3 µM (active) | inactive and 19.5 µM (active) | inactive | inactive | inactive | inactive and 12.3 µM (active) | – | inactive |
| CCCCOCC1CO1 (configuration not stated) | inactive and 19.5 µM (active) | inactive and 38.9 µM (active) | inactive and 43.6 µM (active) | inactive and 24.5 µM (active) | inactive | inactive | inactive | inactive and 43.6 µM (active) | – | – |
| CCN(CC)C(=O)C(C)Oc1cccc2ccccc12 (configuration not stated) | inactive | inactive | inactive | inactive | inactive | inactive | 43.6 µM (active) | inactive | inactive | – |
| Cn1c(-c2ccccc2)cc(-c2ccccc2)[n+]1C | inactive | inactive | inactive | inactive | inactive | – | inactive | inactive | inactive | inactive |
| O=C1C(Cl)=C(Cl)C(=O)c2ccccc21 | 6.19 µM (active) and 6.17 µM (active) | inactive | 15.5 µM (active) and 4.9 µM (active) | 27.6 µM (active) and inactive | 21.9 µM (active) and 6.92 µM (active) | 6.19 µM (active) and 9.77 µM (active) | – | 15.5 µM (active) and 6.17 µM (active) | 4.91 µM (active) | 6.19 µM (active) and 7.76 µM (active) |
| COc1ccc(CO)cc1 | inactive | inactive | inactive | inactive | inactive | inactive | inactive | inactive | inactive | – |
| CC(C)=CC1C(C(=O)OCc2cccc(Oc3ccccc3)c2)C1(C)C (configuration not stated) | inactive | inactive | inactive | inactive | – | inactive | inactive | inactive | inactive | inactive |
| CN(C)c1nc(=O)n(C2CCCCC2)c(=O)n1C | inactive | inactive | inactive | inactive | inactive | inactive | inactive | inactive | inactive | – |
| CCOP(=O)(O)OCC (tested in a mixture with another compound) | inactive and 24.3 µM (active) | inactive | inactive and 38.6 µM (active) | inactive and 54.5 µM (active) | inactive and 48.6 µM (active) | inactive and 8.64 µM (active) | inactive | inactive and 54.5 µM (active) | – | – |
| CC(C)(O)C(=O)Nc1ccc([N+](=O)[O-])c(C(F)(F)F)c1 | inactive | inactive | inactive | inactive | inactive | 25.1 µM (active) and 17.9 µM (active) | inactive | inactive | inactive | – |
| CS(=O)(=O)NC(=O)c1cc(Oc2ccc(C(F)(F)F)cc2Cl)ccc1[N+](=O)[O-] | inactive | inactive | inactive | inactive | inactive | inactive | inactive | inactive | inactive | – |
| ClCc1ccccn1 | inactive | inactive | inactive | inactive | inactive | inactive | inactive | inactive | inactive | – |
| O=C(O)c1nn(Cc2ccc(Cl)cc2Cl)c2ccccc12 | inactive | inactive | inactive and 95.2 nM (active) | inactive | inactive | inactive | inactive | inactive and 95.2 nM (active) | inactive | – |

| SMILES | Potency [1] | Potency [2] | Potency [3] | Potency [4] | Potency [5] | Potency [6] | Potency [7] | Potency [8] | Potency [9] | Potency [10] |
| --- | --- | --- | --- | --- | --- | --- | --- | --- | --- | --- |
| Cc1cc(Cl)ccc1N=CN(C)C | inactive | inactive | inactive | inactive | inactive | inactive | inactive | inactive | inactive | – |
| CCOC(=O)c1ccccc1N | inactive | inactive and 43.6 µM (active) | inactive and 54.9 µM (active) | inactive and 43.6 µM (active) | – | inactive | inactive | inactive and 49 µM (active) | inactive | inactive |
| O=S(=O)(O)C(F)(F)C(F)(F)C(F)(F)C(F)(F)C(F)(F)C(F)(F)C(F)(F)C(F)(F)F | 33 µM (active) and inactive and 21.9 µM (active) | inactive | 18.6 µM (active) and inactive | 37 µM (active) and inactive and 11 µM (active) | inactive | inactive | – | inactive | – | inactive |
| CC(C)=CC1C(C(=O)OCN2C(=O)C3=C(CCCC3)C2=O)C1(C)C (configuration not stated) | inactive | inactive | inactive | inactive | inactive | inactive | inactive | inactive | inactive | – |
| CC(C)CON=O | inactive | inactive | inactive | inactive | inactive | inactive | inactive | inactive | inactive | – |
| ClC(Cl)=C(Cl)C(Cl)=C(Cl)Cl | inactive | inactive | inactive | inactive | – | inactive | inactive | inactive | inactive | inactive |
| CCC[CH2][Sn]([Cl])([CH2]CCC)[CH2]CCC | 618 nM (active) and 776 nM (active) | inactive | 1.74 µM (active) and 1.23 µM (active) | 6.18 µM (active) and 7.76 µM (active) | 2.19 µM (active) and 692 nM (active) | 347 nM (active) and 549 nM (active) | inactive | 3.47 µM (active) and 1.95 µM (active) | 3.1 µM (active) and 5.49 µM (active) | – |
| ClC(Cl)(Cl)c1ccccc1 | inactive | inactive | inactive | inactive | inactive | inactive | inactive | inactive | inactive | – |
| O=[N+]([O-])c1ccc(Cl)c([N+](=O)[O-])c1 | 19.8 µM (active) and 24.5 µM (active) | inactive | 35.2 µM (active) and 24.5 µM (active) | inactive | 39.5 µM (active) and 17.4 µM (active) | 11.1 µM (active) and 12.3 µM (active) | inactive | 61.7 µM (active) | inactive | – |
| NN=C(N)N | inactive | inactive | inactive | inactive | – | inactive | inactive | inactive | inactive | inactive |
| O=[N+]([O-])c1ccc(Nc2ccccc2)cc1 | inactive | inactive | inactive | inactive | inactive | 44 µM (active) and 21.9 µM (active) | inactive | inactive | inactive | – |
| Clc1ccccc1-c1nnc(-c2ccccc2Cl)nn1 | inactive | inactive | inactive | inactive | inactive | inactive | inactive | inactive | inactive | – |
| O=C1Nc2ccc(Cl)cc2C(c2ccccc2)=NC1O (configuration not stated) | inactive | inactive | inactive | inactive | inactive | inactive | inactive | inactive | inactive | – |
| CCNCC | inactive | inactive | inactive | inactive | inactive | inactive | inactive | inactive | inactive | inactive |
| Cc1cccc(N=Nc2ccc(N(C)C)cc2)c1 | inactive | inactive | inactive | inactive | inactive | – | inactive | inactive | inactive | – |
| c1ccc2c(c1)Nc1ccccc1S2 | inactive | inactive | inactive | inactive | – | 11 µM (active) and 10.7 µM (active) | inactive | inactive | inactive | 13.8 µM (active) and 10.7 µM (active) |
| O=NN1CCOCC1 | inactive | inactive | inactive | inactive | – | inactive and 2.45 µM (active) | inactive | inactive | inactive | inactive and 7.76 µM (active) |
| CCOP(=S)(OCC)SCSC(C)(C)C | inactive | inactive | inactive | inactive | – | inactive | inactive | inactive | inactive | inactive |
| Nc1ccc2ccccc2c1 | inactive | inactive | inactive | inactive | – | inactive | inactive | inactive | inactive | inactive |
| Cc1ccc([N+](=O)[O-])cc1 | inactive | inactive | inactive | inactive | – | inactive | inactive | inactive | inactive | – |
| Cc1ccc(N=CN(C)C=Nc2ccc(C)cc2C)c(C)c1 | inactive | inactive | 43.6 µM (active) and inactive | inactive | – | 39.1 µM (active) and 38.9 µM (active) and inactive | inactive | inactive | inactive | inactive |
